The record followed here is PubChem BioAssay AID504466 (National Center for Advancing Translational Sciences (NCATS), 2011).

The whole screen tested about 330,000 compounds, of which about 4,200 (1.3%) were called active. About 6% were inconclusive and are not listed. This is one part of a sample in which actives are shown more often than they occur. Calls come from the whole dose curve; as a rule, active = well fitted activation curve with a large enough effect; inconclusive = small, poorly fitted or top-dose-only effect; inactive = no such curve, though single readings can be large or run the other way.
Potency is the fitted concentration of half-maximal effect.

This experiment can be described thus: qHTS screen for small molecules that induce genotoxicity in human embryonic kidney (HEK293T) cells expressing luciferase-tagged ELG1. For activity change, positive = activation: % of control where 0% means no effect. Note: nearly all actives have a fitted effect of over 60% in size. To be noted: HEK293T ELG1-luciferase reporter, luminescence, 16 h; series mostly up to 46 µM; activity change, positive = activation: at the top concentration. Summed up:
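16 hr compound incubation (37 °C, 5% CO2) of HEK293T cells carrying luciferase-tagged ELG1; luciferase then measured by ONE-Glo luminescence after 30 min at RT.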
On to `CCOC(=O)C1CCN(C(=O)CN2C(=O)NC(C)(c3ccc4cc(OC)ccc4c3)C2=O)CC1` (stereo not given), for which the “activity change, positive = activation” value was -5.31% (inactive).

Take `O=C(Nc1ccc(Cl)cn1)c1ccc2c(c1)OCCO2`: the Potency was 1160 nM (active).

With `O=C(COC(=O)c1ccc(Br)o1)NC12CC3CC(CC(C3)C1)C2`, the “activity change, positive = activation” value was -1.36% (inactive).

Turning to `O=C(Nc1ccccc1)Nc1ccc(C(F)(F)F)cn1`, the “activity change, positive = activation” value was 8.04% (inactive).

Consider `COc1cc(C(=O)OCc2cc(=O)n3ccsc3n2)ccc1OC(C)C`, for which the “activity change, positive = activation” value was 7.03% (inactive).

Regarding `CCCc1cc(C(=O)Nc2ccc(Cl)cn2)cs1`, the Potency is 2310 nM (active).

On to `O=C(CSc1nnc(-c2ccncc2)o1)Nc1cccc(Cl)c1`, for which the “activity change, positive = activation” value is 14.8% (inactive).

Turning to `O=C(CSCc1ccc(Cl)cc1)N1CCCCC1`, the Potency was 8910 nM (active).

As to `O=C(COC(=O)c1n[nH]c2ccccc12)NCc1ccccc1`, the “activity change, positive = activation” value is 7.07% (inactive).

As for `CN(C)c1nc(=Nc2cccc(Cl)c2)ss1`, the “activity change, positive = activation” value is 2.77% (inactive).

For the molecule `Cc1ccc(C(=O)c2c(NC(=O)c3ccncc3)sc3c2CCCC3)cc1`, the “activity change, positive = activation” value is -5.11% (inactive).

On to `Cc1oc(-c2ccccc2F)nc1CS(=O)CC(=O)NCCN1CCCCC1C` (stereo not given), for which the “activity change, positive = activation” value was -1.89% (inactive).

As for `Cc1ccsc1C(=O)OCC(=O)NCCc1ccccc1`, the “activity change, positive = activation” value is 10.7% (inactive).

Turning to `O=C(Nc1ccccc1N1CCN(c2ccccc2)CC1)c1cccc(F)c1`, the “activity change, positive = activation” value is -9.53% (inactive).

As for `COc1cc(C2CC(=O)Oc3cc(OC)c(OC)c(OC)c32)cc(OC)c1OC` (stereo not given), the “activity change, positive = activation” value is 6.8% (inactive).

Regarding `Cc1noc(C)c1NC(=O)Nc1ccc2c(c1)C(=O)N([C@H](C)CO)C[C@H](C)[C@@H](CN(C)S(=O)(=O)c1cn(C)cn1)O2`, the “activity change, positive = activation” value was 2.22% (inactive).

On to `COc1cc2ccccc2cc1C(=O)Nc1ccc(NC(=O)c2cccs2)cc1`, for which the “activity change, positive = activation” value is -6.8% (inactive).

Consider `COc1ccc(NC(=O)COC(=O)c2n[nH]c3ccccc23)c(OC)c1`, for which the “activity change, positive = activation” value was -1.81% (inactive).

Take `CC(=O)C1(C)N(O)C(C)(C)C(c2cccs2)=[N+]1[O-]` (stereo not given): the Potency was 82 nM (active).

For the molecule `COc1cc(/C=N\Nc2ccc([N+](=O)[O-])cn2)ccc1OCC(=O)O`, the “activity change, positive = activation” value is -0.169% (inactive).

With `Cc1ccc(C)c(N2CCN(C(=O)CCc3nc(-c4cccc(C(F)(F)F)c4)no3)CC2)c1`, the “activity change, positive = activation” value is 11.2% (inactive).

Regarding `Nc1ccc(C(=O)NCc2ccccc2)cc1`, the “activity change, positive = activation” value was 3.4% (inactive).

Take `COc1ccc2oc(-c3cccc(NC(=O)CSc4ccc(Cl)cc4)c3)nc2c1`: the “activity change, positive = activation” value was 15.5% (inactive).

On to `Cc1ccc(S(=O)(=O)N2CCN(C(=O)COC(=O)CNC(=O)c3ccc(C(C)(C)C)cc3)CC2)c(C)c1`, for which the “activity change, positive = activation” value was -0.764% (inactive).

Turning to `CCNC(=O)N(CC)C[C@H]1N[C@@](CC)(C(=O)OC)[C@H]2C(=O)N(Cc3ccccc3)C(=O)[C@@H]12`, the “activity change, positive = activation” value was 0.0201% (inactive).

Turning to `Cc1nc2cc(-c3ccc(F)cc3)nn2c(N2CCOCC2)c1C`, the “activity change, positive = activation” value was 10.7% (inactive).

Take `Cc1ccc(Oc2nc(-c3ccccn3)nc3ccccc23)cc1`: the “activity change, positive = activation” value is -14.1% (inactive).

On to `Cc1ccccc1C(=O)Nc1ccccc1Sc1ccccc1`, for which the “activity change, positive = activation” value was 1.91% (inactive).

Consider `O=C(CSCc1cccs1)N1CCCC1`, for which the Potency is 16400 nM (active).

Consider `O=C(NCCOc1ccccc1)c1ccccc1`, for which the Potency is 1640 nM (active).
